hgDAF12 agonist: agonists of H. glycines DAF-12 nuclear receptor | activation, % at 6.8 µM | actives 1.8% (n = 370,000) | HEK293 GAL4-hgDAF12 UAS-luciferase reporter, agonist luminescence; normalized to butyrate control | AID 687014;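 active means activation above a cutoff set at the mean of all screened compounds plus 3 SD, cut at about 10% in these data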;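 further: 0% = DMSO wells and 100% = sodium butyrate wells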
ssDAF-12 act: S. stercoralis DAF-12 activation, primary screen. actives 1% (n = 370,000). AID 652126. HEK293 ssDAF-12/GRIP1 lit1-tk-luc reporter, luminescence; % of 3 µM dafachronic acid response. activation, % at 6.8 µM;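 active means activation above the mean over all tested compounds plus 3 SD, cut at about 0.9% in these data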;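 further: 0% = DMSO-only wells and 100% = 3 µM delta7-dafachronic acid wells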
DAX1 inh-1: blocks DAX1 repression of SF-1 activated StAR promoter. AID 652010. HEK293T StAR-luciferase reporter, SF-1/DAX-1 repression relief. inhibition, % at 6.8 µM. actives 1.1% (n = 370,000);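 active means inhibition above the mean over all tested compounds plus 3 SD, cut at about 3.6% in these data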;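 further: 0% = DAX-1 cells with DMSO and 100% = cells lacking DAX-1 with DMSO; higher inhibition means more luminescence from relief of DAX-1 repression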
hcDAF12 agonist: activators of H. contortus DAF-12 nuclear receptor; activation, % at 6.8 µM; HEK293 hcDAF-12 lit1-tk-luc reporter, luminescence; 0% DMSO, 100% Δ7-dafachronic acid; actives 1.4% (n = 370,000);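 active means activation above the mean of all tested compounds plus 3 SD, cut at about 5.5% in these data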;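 further: 100% = response to 3 µM Δ7-dafachronic acid high control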
DAX1 inh-2: inhibitors of human orphan nuclear receptor DAX1 (NR0B1). HEK293 Gal4-DAX1 luciferase reporter, luminescence. inhibition, % at 6.75 µM. actives 0.99% (n = 340,000);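 active means inhibition above the mean over all tested compounds plus 3 SD, cut at about 4.2% in these data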;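 further: 0% = DAX1-transfected cells with DMSO and 100% = empty-vector control cells with DMSO; inhibition shows as a rise in luminescence from relieved DAX1 repression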
Target sequence (P51843 207-470 limits assumed): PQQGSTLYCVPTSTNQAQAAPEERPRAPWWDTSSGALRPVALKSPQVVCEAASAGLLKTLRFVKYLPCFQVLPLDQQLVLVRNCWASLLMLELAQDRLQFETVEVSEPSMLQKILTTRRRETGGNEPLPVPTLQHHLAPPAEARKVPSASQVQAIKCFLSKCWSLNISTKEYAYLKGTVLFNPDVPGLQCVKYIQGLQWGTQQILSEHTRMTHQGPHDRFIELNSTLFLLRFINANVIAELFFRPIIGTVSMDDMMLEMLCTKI
DAX1 inh confirm: NR0B1 (human) inhibition, confirmation; inhibition, % at 6.8 µM; HEK293T StAR-promoter luciferase reporter, SF-1/DAX-1 repression; AID 652134; actives 87% (n = 2,400); shares compounds with DAX1 inh-1;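 active means inhibition above the average of every tested compound plus 3 SD, cut at about 3.8% in these data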;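 further: 0% = DAX-1 cells with DMSO and 100% = no DAX-1 control cells with DMSO; active compounds raise luminescence by relieving repression of the StAR reporter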
SF1 AF2mut Luc: counter-screen for DAX1 inhibitors: nonselective inhibitors with SF-1 AF2 mutant | shares compounds with DAX1 inh-1 | HEK293 StAR-luciferase, luminescence | inhibition, % at 6.8 µM | actives 78% (n = 2,400);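 active means inhibition above the mean of all tested compounds plus 3 SD, cut at about 3% in these data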;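 further: 0% = DAX-1 transfected cells with DMSO and 100% = cells without DAX-1 with DMSO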
LXRb hcDAF ctr: activates human LXR-beta, counter-screen for hcDAF-12 agonists | shares compounds with hcDAF12 agonist | HEK293 Gal4-LXR tk-luc reporter, luminescence, 24 h; normalized: DMSO 0%, positive control 100% | 3,400 tested, under 10 active | activation, % at 6.8 µM;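 active means mean percent activation of the reporter above a cutoff set as the average over tested compounds plus their standard deviation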
hcDAF12 ag: confirmation of H. contortus DAF-12 agonists. shares compounds with hcDAF12 agonist. AID 743032. actives 61% (n = 3,400). HEK293 hcDAF-12 lit1-tk-luc reporter, luminescence; % of Δ7-dafachronic acid response. activation, % at 6.8 µM;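 active means mean activation across triplicate tests above the threshold derived from the earlier primary screen, cut at about 5.5% in these data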;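 further: 0% = DMSO only wells and 100% = 3 µM Δ7-dafachronic acid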
* hit, by the source's call. This is a sample that favours compounds with a hit; in the whole collection about 4.1% have one here.

`COC(=O)C(Cc1c[nH]c2ccccc12)NC(=O)c1ccc2nc[nH]c2c1` (stereo unspecified) gave hgDAF12 agonist 14*, ssDAF-12 act 2.1*, DAX1 inh-1 8.7*, hcDAF12 agonist 8.3*, DAX1 inh-2 4.5*, DAX1 inh confirm 13*, SF1 AF2mut Luc 6.0*, LXRb hcDAF ctr 1 and hcDAF12 ag 6.9*.
`Cc1nc2cc(NC(=O)N3c4ccccc4CC3C)ccc2n1C` (stereo unspecified) gave hgDAF12 agonist 10, ssDAF-12 act 1.3*, DAX1 inh-1 6.0*, hcDAF12 agonist 6.9*, DAX1 inh-2 0, DAX1 inh confirm 18*, SF1 AF2mut Luc 7.7*, LXRb hcDAF ctr 2 and hcDAF12 ag 8.2*.
Screening O=C(N/N=C/c1ccncc1)c1cccs1 returned DAX1 inh-2 3.
`COc1ccccc1NC(CC(=O)c1ccccc1)C(=O)OCC(=O)c1ccc(C)c(C)c1` (stereo unspecified) gave hgDAF12 agonist 22*, ssDAF-12 act 3.3*, DAX1 inh-1 7.8*, hcDAF12 agonist 17*, DAX1 inh-2 3, DAX1 inh confirm 21*, SF1 AF2mut Luc 8.1*, LXRb hcDAF ctr 1 and hcDAF12 ag 12*.
For CCOC(=O)CNC(=O)N(C)[C@H]1C[C@H]2c3[nH]c4c(-c5cccc(C)c5)cccc4c3CCN2C(=O)[C@H]1[C@H](C)O the results were hgDAF12 agonist -4, ssDAF-12 act -2, DAX1 inh-1 0 and hcDAF12 agonist -1.
`C(=Cc1c[nH]c2ccccc12)c1nccc2ccccc12` gave hgDAF12 agonist 23*, ssDAF-12 act 4.1*, DAX1 inh-1 15*, hcDAF12 agonist 24*, DAX1 inh-2 -2, DAX1 inh confirm 14*, SF1 AF2mut Luc 7.1*, LXRb hcDAF ctr 2 and hcDAF12 ag 18*.
`CC(COc1cccc(Br)c1)CN1CCC(C(O)(c2ccccc2)c2ccccc2)CC1` (stereo unspecified) gave hgDAF12 agonist -2, ssDAF-12 act -2, DAX1 inh-1 -2 and hcDAF12 agonist -2.
COc1cccc(/C=N/NC(=O)C(=O)N/N=C/c2cccc(OC)c2OC)c1OC was read as hgDAF12 agonist 0, ssDAF-12 act -1, DAX1 inh-1 0, hcDAF12 agonist -1 and DAX1 inh-2 -1.
For Fc1ccccc1/C=C/c1ccc2ccccc2n1 the results were hgDAF12 agonist 15*, ssDAF-12 act 2.2*, DAX1 inh-1 5.8*, hcDAF12 agonist 20*, DAX1 inh-2 -4, DAX1 inh confirm 14*, SF1 AF2mut Luc 3.5*, LXRb hcDAF ctr 1 and hcDAF12 ag 13*.
Screening O=C(NCCOc1ccccc1)c1ccccc1NC(=O)C1CCCO1 (stereo unspecified) returned hgDAF12 agonist 11*, ssDAF-12 act 1, DAX1 inh-1 5.6*, hcDAF12 agonist 9.0*, DAX1 inh-2 1, DAX1 inh confirm 8.3*, SF1 AF2mut Luc 7.3*, LXRb hcDAF ctr 1 and hcDAF12 ag 10*.
For Cc1ccc(NC(=O)c2oc3ccccc3c2C)nc1 the results were hgDAF12 agonist 13*, ssDAF-12 act 3.3*, DAX1 inh-1 8.2*, hcDAF12 agonist 8.5*, DAX1 inh-2 2, DAX1 inh confirm 8.4*, SF1 AF2mut Luc 5.5*, LXRb hcDAF ctr 1 and hcDAF12 ag 16*.
For Cc1cccc(NC(=O)c2ccc(N3CCCCC3)c([N+](=O)[O-])c2)n1 the results were hgDAF12 agonist 10, ssDAF-12 act 0, DAX1 inh-1 1, hcDAF12 agonist 3 and DAX1 inh-2 1.

Screens from PubChem BioAssay.
